From PubChem BioAssay AID624116 (National Center for Advancing Translational Sciences (NCATS), 2012)
Inconclusive results are not listed. The source made the active and inactive calls. Calls follow the shape of the dose curve; as a rule, active = well fitted activation curve with a large enough effect; inconclusive = small, poorly fitted or top-dose-only effect; inactive = no such curve, though single readings can be large or run the other way.

assay: qHTS Assay for Rab9 Promoter Activators: Hit Validation Using Renilla Luciferase Read-Out for Rab9; conditions: Huh7 Rab9 promoter Renilla luciferase reporter, 24 h; series mostly up to 76.9 µM; activation, negative = inhibition: at the top concentration; as to activation, negative = inhibition: % of control where 0% means no effect
Description: Niemann Pick Type C (NPC) is a rare neurodegenerative lipidosis that is characterized by lipid storage in the endosomal/lysosomal system. Treatment modalities for this devastating disease are currently non-existent due to the severe obstacles associated with accessing the central nervous system with proteins or genes. The majority of mutations causing NPC disease are missense mutations that are distributed throughout the length of the NPC1 protein, with the most prevalent being the I1061T allele. Although NPC1 mutant proteins may be functional, they are typically trapped in the ER due to misfolding. […] We have developed and optimized a cell based renilla luciferase reporter assay in 1536 well format for the identification of up-regulators of the mutant Rab9 promoter. This assay presents data on the validation of hits from the primary screen, which used a firefly luciferase read-out. NIH Chemical Genomics Center [NCGC] NIH Molecular Libraries Probe Production centers Network [MLPCN] MLPCN Grant: MH089375 Assay Submitter (PI): Yiannis A. Ioannou
Huh7 cells stably expressing NPC promoter-luciferase will be seeded at 1,500 cells/well in 5 uL in 1,536-well white opaque plates with 23 nL/well of compound in DMSO solution. The assay plates will be incubated at 37 deg C for 24 hours, after which 3 uL/well BriteLite plus luciferase detection reagent mixture (Perkin Elmer) will be added. Luminescence signal will be measured in a ViewLux plate reader (Perkin Elmer) after a 10 minute incubation at the room temperature.
Potency is read from the fitted curve at half-maximal effect.

Row | Compound | activation, negative = inhibition | Potency
1 | CCCCn1c(Nc2ccc(OC)cc2)nc2ccccc21 | -15.8% (inactive) | 
2 | O=C(CCCOc1ccc(Cl)cc1)N1CCCCC1 | -14.9% (inactive) | 
3 | Cc1ccc(C(=O)Nc2nnc(S(=O)(=O)N3CCOCC3)s2)cc1 | 3.62% (inactive) | 
4 | COC(=O)c1sccc1NC(=S)OC | 9.49% (inactive) | 
5 | O=C(Nc1nc2ccc(F)cc2s1)c1ccc(N2CCCC2=O)cc1 | -9.51% (inactive) | 
6 | Cc1ccc(C#N)c(SCC(=O)Nc2nccs2)n1 | 0.867% (inactive) | 
7 | Nc1ccc(C(=O)Nc2ccccc2N)cc1 |  | 16.4 µM (active)
8 | CCC(=O)Nc1cc(-c2cc3ccccc3oc2=O)ccc1OC | -6.1% (inactive) | 
9 | CCc1cc(C(=O)Nc2ccccc2)cs1 | -35.2% (inactive) | 
10 | CCOC(=O)CSc1nc2cc(C)ccc2cc1C#N | -0.328% (inactive) | 
11 | O=C(CCNC(=O)c1ccc(Br)o1)NCc1ccc(Cl)cc1 | -1.43% (inactive) | 
12 | COc1ccccc1NC(=S)NCc1ccc(Cl)cc1 | -3.88% (inactive) | 
13 | CCOc1ccc(CNC(=O)C2CCCN(S(C)(=O)=O)C2)cc1OC (stereo not given) | -1.74% (inactive) | 
14 | CNC(=O)Cn1nc(C)c2ccccc2c1=O | -0.365% (inactive) | 
15 | CC(C)(C)NC(=S)NNC(=O)c1ccc2ncccc2c1 | -21.4% (inactive) | 
16 | CN(C)C(=O)[C@H]1C[C@H]1[C@@H](O)[C@H](CO)NC(=O)[C@H](COCc1ccccc1)NC(=O)OC(C)(C)C | -3.65% (inactive) | 
17 | FC(F)(F)c1ccc(Nc2nnnc3ccccc23)cc1 | -66.4% (inactive) | 
18 | COc1ccc(-n2cc(-c3ccc(Cl)cc3)[nH]c2=S)cc1 | -6.48% (inactive) | 
19 | CN(C)/C=N/c1c(C#N)cnn1-c1nc2ccccc2s1 | -4.94% (inactive) | 
20 | O=C(c1cccc(Oc2ccc([N+](=O)[O-])cc2)c1)N1CCOCC1 | -14.1% (inactive) | 

Row | Compound | activation, negative = inhibition | Potency
21 | COc1ccccc1CNC(=O)COc1ccc(C)cc1 | 3.47% (inactive) | 
22 | COc1cccc(C2Nc3ccccc3NC3=C2C(=O)CC(C)(C)C3)c1 (stereo not given) | -7.96% (inactive) | 
23 | Cc1nn(CCCC(=O)NCc2ccc(F)cc2)c(C)c1[N+](=O)[O-] | -6.9% (inactive) | 
24 | O=C(/C=C/c1ccco1)NCC1OCCc2ccccc21 (stereo not given) | 10.4% (inactive) | 
25 | Cc1ccccc1NC(=O)Cc1nc(COC(=O)CC(C)c2ccccc2)cs1 (stereo not given) | -7.63% (inactive) | 
26 | O=C(CSc1nnc(-c2ccc([N+](=O)[O-])cc2)o1)Nc1ccccn1 | -5.92% (inactive) | 
27 | Cc1nc(-c2ccccn2)sc1C(=O)Nc1ccc(F)cc1F | -4.26% (inactive) | 
28 | COc1ccc(NC(=S)NNC(=O)c2cccs2)cc1 | -63% (inactive) | 
29 | CC(C)C1(CCNC(=O)c2cccs2)CCOC(C)(C)C1 (stereo not given) | 6.93% (inactive) | 
30 | CCCN(CCC)CCCNC(=O)c1cc2cc3ccc(Cl)cc3nc2o1 | 1.11% (inactive) | 
31 | Cc1ccc(NC(=O)COC(=O)C2C3CC4OC(=O)C2C4C3)cc1Cl (stereo not given) | -1.3% (inactive) | 
32 | COc1ccc(S(=O)(=O)NC(C(=O)NCCc2ccccn2)C(C)C)cc1 (stereo not given) | -2.29% (inactive) | 
33 | COc1cccc(CNC(=O)CN(c2cc(C)cc(C)c2)S(=O)(=O)c2c(C)noc2C)c1 | 6.58% (inactive) | 
34 | O=C(CSc1nnc(-c2ccccn2)o1)Nc1ccccc1F | -6.23% (inactive) | 
35 | O=C(NCCc1ccccc1)c1cc2ncc(Br)cn2n1 | 1.2% (inactive) | 
36 | Nc1nc(SCCO)[nH]c(=O)c1NC(=O)c1ccco1 | 5.9% (inactive) | 
37 | CC(=O)c1cccc(NC(=O)N2CCOCC2)c1 | -2.63% (inactive) | 
38 | O=CN1CCN(C(=O)c2ccccc2Cl)CC1 | -5.76% (inactive) | 
39 | CC(C)(C)C(=O)NC(=S)Nc1ccccc1F | -4.64% (inactive) | 
40 | Cc1ccc(C2C3=C(CC(C)(C)CC3=O)N(CCN3CCOCC3)C3=C2C(=O)CC(C)(C)C3)cc1 |  | 20.7 µM (active)
